Our source for the Potency and activity change, negative = cytotoxicity values is PubChem BioAssay (NCATS).

What all share (assay): Primary qHTS to identify gynecologic anti-cancer compounds using libraries of approved drugs and bioactive compounds (AID 1345084); further: nearly all actives have a fitted effect of over 55% in size
One experiment concerns C33A. Conditions: Gynecologic cancer cell panel viability, ATPlite luminescence, 48 h; series mostly up to 57.5 µM. The procedure, abridged:
(§1)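 Luminescence from the ATPlite ATP-monitoring reagent indicates viable cell number; lower signal means cytotoxicity. Cells received compound 16 h after seeding and were exposed for 48 h across five concentrations.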
(In general: In ATP-based viability assays light output follows the ATP content of the culture.)

In another experiment the test system is CASKI. The note with it: Gynecologic cancer cell panel viability, ATPlite luminescence, 48 h; series mostly up to 57.5 µM. Put shortly: as §1
Another experiment relates to Es-2. The note with it: Gynecologic cancer cell panel viability, ATPlite luminescence, 48 h; series mostly up to 57.5 µM. The procedure, abridged: as §1
Another experiment relates to HeLa. The note with it: Gynecologic cancer cell panel viability, ATPlite luminescence, 48 h; series mostly up to 57.5 µM. Put shortly: as §1
The subject of a further experiment is Hek293T. Conditions: Gynecologic cancer cell panel viability, ATPlite luminescence, 48 h, control line for the selectivity index; series mostly up to 57.5 µM. The procedure, abridged: as §1
The subject of the next experiment is JEG-3. The note with it: Gynecologic cancer cell panel viability, ATPlite luminescence, 48 h; series mostly up to 57.5 µM. The procedure, abridged:
as §1

The subject of a further experiment is OV90. Conditions: Gynecologic cancer cell panel viability, ATPlite luminescence, 48 h; series mostly up to 57.5 µM. The procedure, abridged: as §1
The test system of another experiment is CAOV3. The note with it: Gynecologic cancer cell panel viability, ATPlite luminescence, 48 h; series mostly up to 57.5 µM. Put shortly: as §1

Results filed as inconclusive are left out. Unmarked numbers belong to inactive results. Activity calls are given as the source filed them. The call rests on the fitted dose curve; in most records, active means well fitted cell-killing curve with a large enough effect; inconclusive means small, poorly fitted or top-dose-only effect, or effect the other way; inactive means flat fitted curve, though single readings scatter.
On the % scale 0 is the no-effect control and ±100 the full control effect; potency means the concentration at half of the fitted maximal effect.

On to `CN1C(=O)c2ccccc2NC(=O)[C@]12O[C@@H]2c1ccccc1`, for which the Potency entry in the experiment with C33A, in the experiment on CASKI, in the experiment with Es-2, in the experiment on HeLa, in the experiment on Hek293T and with JEG-3 was “inactive” each time. In the experiment with OV90, the Potency entry was “inactive”.
In the case of `CCCSP(=O)(OCC)SCCC`, the Potency result in the experiment on C33A, in the experiment on CAOV3, in the experiment on CASKI, with Es-2, in the experiment on HeLa and in the experiment with Hek293T was “inactive” each time. Moreover, the Potency entry in the experiment on OV90 was “inactive”.
On to `COC(=O)C12C(=O)C(C)(O)C(=O)C1(C)C(C)=CC1C34CCC(OC3=O)C(C)(CO)C4CCC12C` (centres undefined), for which the Potency result in the experiment on C33A, in the experiment with CAOV3, in the experiment with CASKI, in the experiment on Es-2, with HeLa and in the experiment on Hek293T was “inactive” each time. In addition, the Potency result in the experiment on JEG-3 and in the experiment on OV90 was “inactive” throughout.
On to `COC1CC(O[C@H]2CC[C@@]3(C)C(=CCC4C3C(O)[C@@H](O)[C@]3(C)[C@@H](C(C)=O)CC[C@]43O)C2)OC(C)C1OC1CC(OC)C(OC2OC(C)C(O)C(O)C2O)C(C)O1` (some centres undefined), for which the activity change, negative = cytotoxicity in the experiment with C33A is -3.17% [at 11.6 µM]; in the experiment on CAOV3, -3.8% [at 11.6 µM]; in the experiment on CASKI, -11.2% [at 11.6 µM]; with Es-2, -3.8% [at 11.6 µM]; with HeLa it was -11.4% [at 11.6 µM]; with Hek293T, -2.86% [at 11.6 µM]. Further, the activity change, negative = cytotoxicity in the experiment with JEG-3 is -1.29% [at 11.6 µM]; in the experiment on OV90 it was -0.104% [at 11.6 µM].
For the compound `Cc1c(Cl)cccc1S(=O)(=O)Nc1nc(CC(=O)N2CCN(C)CC2)cs1`, the Potency result with C33A, in the experiment on CAOV3, with CASKI, with Es-2, with HeLa and with Hek293T was “inactive” throughout. Also, the Potency result in the experiment on JEG-3 and with OV90 was “inactive” in each case.
Take `CN1CCC[C@@H]1Cc1c[nH]c2ccc(Nc3ncccc3[N+](=O)[O-])cc12`: the Potency result in the experiment on C33A, with CAOV3, in the experiment with CASKI, in the experiment with Es-2, with HeLa and in the experiment with JEG-3 was “inactive” each time. In addition, in the experiment on OV90, the Potency result is “inactive”.
On to `COC1=CC(=O)O[C@@H](/C=C/c2ccccc2)C1`, for which the Potency result in the experiment with C33A, in the experiment on CASKI, in the experiment on Es-2, with HeLa, with Hek293T and with JEG-3 was “inactive” in each case.
`CC[C@H]1CN2CC[C@H]1C[C@@H]2[C@@H](O)c1ccnc2ccc(OC)cc12`: the Potency entry in the experiment on C33A, with CASKI, with Es-2, in the experiment with HeLa, in the experiment with Hek293T and in the experiment with JEG-3 was “inactive” throughout. The Potency entry in the experiment with OV90 is “inactive”.
As to `CC(=O)OC1CC(O)C(C)(C)C2CC(OC(C)=O)C3(C)C(CCC4(C)C(c5ccoc5)C(=O)C5OC543)C12C` (centres undefined), the Potency entry in the experiment on C33A, with CAOV3, in the experiment on CASKI, in the experiment on Es-2, in the experiment on HeLa and in the experiment with Hek293T was “inactive” throughout. For the same compound, the Potency entry in the experiment with JEG-3 and in the experiment with OV90 was “inactive” each time.
With `CCc1c(C(=O)C(N)=O)c2c(OCC(=O)OC)cccc2n1Cc1ccccc1`, the Potency result with C33A, in the experiment with CASKI, in the experiment on Es-2, with HeLa, in the experiment with Hek293T and with JEG-3 was “inactive” in each case. Moreover, the Potency entry in the experiment with OV90 was “inactive”.
Regarding `N#CC(OC1OC(COC2OC(CO)C(O)C(O)C2O)C(O)C(O)C1O)c1ccccc1` (centres undefined), the Potency result in the experiment on C33A, in the experiment with CAOV3, in the experiment with CASKI, in the experiment on Es-2, with Hek293T and in the experiment on JEG-3 was “inactive” throughout. Also, the Potency entry in the experiment with OV90 was “inactive”.
In the case of `COC1=CC(=O)O[C@@H](CCc2ccccc2)C1`, the Potency result in the experiment with C33A, in the experiment on CAOV3, with CASKI, with Es-2, in the experiment with HeLa and with Hek293T was “inactive” in each case. The Potency result with JEG-3 and with OV90 was “inactive” each time.
As for `COC1C(O)C(C)OC(OC2C(CO)O[C@@H](O[C@@H]3CC4CCC5C(CC[C@]6(C)[C@@H](C7=CC(=O)OC7)CC[C@]56O)[C@@]4(C)[C@H](O)C3)C(O)C2O)C1O` (some centres undefined), the Potency was 794 nM (active) in the experiment with C33A; 2820 nM (active) in the experiment on CAOV3; 2510 nM (active) in the experiment with CASKI; 2820 nM (active) in the experiment with Es-2; 2820 nM (active) in the experiment on HeLa; 2820 nM (active) in the experiment with Hek293T. Moreover, in the experiment on OV90, the Potency is 4470 nM (active).
Regarding `CC(=O)OC1CC(O)C2(C)C(CC(OC(C)=O)C3(C)C2CCC2(C)C(c4ccoc4)C(=O)C4OC423)C1(C)C` (centres undefined), the Potency entry with C33A, in the experiment with CAOV3, with CASKI, with Es-2, in the experiment on HeLa and in the experiment on Hek293T was “inactive” each time. Besides, the Potency result in the experiment with JEG-3 and with OV90 was “inactive” each time.
With `CC(C)[C@@H](CN1CC[C@@](C)(c2cccc(O)c2)[C@@H](C)C1)NC(=O)[C@H]1Cc2ccc(O)cc2CN1`, the Potency result in the experiment with C33A, in the experiment with CASKI, with Es-2, with HeLa, with Hek293T and in the experiment with JEG-3 was “inactive” throughout. Further, the Potency entry with OV90 is “inactive”.
For the compound `C/C=C(\C)C(=O)OC1C(C)OC(OC2C(C)OC(OC3CCC4(C)C(=CCC5C4CCC4(C)C(C(C)OC6OC(COC7OC(CO)C(O)C(O)C7O)C(O)C(O)C6O)CCC54O)C3)CC2OC)C(O)C1OC` (centres undefined), the activity change, negative = cytotoxicity with C33A was 7.57% [at 11.6 µM]; with CAOV3, 12.8% [at 11.6 µM]; in the experiment with CASKI, 9.44% [at 11.6 µM]; in the experiment on Es-2 it was 4.35% [at 11.6 µM]; in the experiment on HeLa, 3.42% [at 11.6 µM]; in the experiment with Hek293T, 8.11% [at 11.6 µM]. Also, the activity change, negative = cytotoxicity with JEG-3 is -0.0196% [at 11.6 µM]; in the experiment with OV90, -0.455% [at 11.6 µM].
In the case of `Clc1ccc(N2C[C@H]3CC[C@@H](C2)N3)nn1`, the Potency entry in the experiment with C33A, in the experiment on CASKI, in the experiment with Es-2, with HeLa, in the experiment on Hek293T and in the experiment on JEG-3 was “inactive” each time. For the same compound, the Potency result in the experiment with OV90 was “inactive”.
Turning to `CN1C(=O)c2ccccc2NC(=O)C1Cc1ccccc1` (centres undefined), the Potency result in the experiment on C33A, in the experiment on CAOV3, in the experiment on CASKI, with Es-2, with HeLa and in the experiment on Hek293T was “inactive” throughout. In addition, the Potency result with JEG-3 and with OV90 was “inactive” throughout.
With `C1=C2CCCN[C@H]2[C@@H]2C[C@H]1[C@H]1CCCCN1C2`, the Potency entry with C33A, in the experiment with CAOV3, in the experiment on CASKI, in the experiment with Es-2, with HeLa and with Hek293T was “inactive” throughout. In addition, the Potency result with JEG-3 and in the experiment with OV90 was “inactive” throughout.
With `Clc1ccc(OCC2=NCCN2)cc1Cl`, the Potency entry with C33A, with CAOV3, with CASKI, with Es-2, in the experiment on HeLa and in the experiment with Hek293T was “inactive” throughout. In addition, the Potency result in the experiment with JEG-3 and in the experiment with OV90 was “inactive” throughout.
